# Results from PubChem BioAssay (NCATS).
# Inconclusive results are not listed. Activity calls are given as the source filed them. The call rests on the fitted dose curve; in most records, active means well fitted curve in the direction sought with a large enough effect in the signal ratio (not every such curve was filed as active); inconclusive means small, poorly fitted or top-dose-only effect, or effect the other way, or a change in a side signal; inactive means no such curve, though single readings can be large or run the other way; the % refers to the signal ratio.
# Molecular target: Tyrosine-protein phosphatase non-receptor type substrate 1 (Homo sapiens) + Leukocyte surface antigen CD47 (Homo sapiens) (UniProt P78324+Q08722)
# Assay: CD47-SIRPalpha protein protein interaction - HTRF assay qHTS validation (AID 1347058)
# Conditions: TR-FRET HTRF CD47-His / biotin-SIRPalpha binding, ratio 665/615; series mostly up to 38.3 µM
# Excerpt: SIRPalpha is a myeloid cell expressed immunomodulatory receptor that binds the tumor expressed immune checkpoint CD47. Therapeutic disruption of this interaction leads to immune-mediated tumor rejection. This assay was used to quantitate CD47-SIRPalpha binding biochemically and evaluate chemical libraries for novel CD47-SIRPalpha inhibitors. To recapitulate the biological interaction of CD47 and SIRPalpha, we designed expression constructs to produce their recombinant, soluble, extracellular interaction domains. CD47 was produced with an N-terminal 6His tag. SIRPalpha was produced with an N-terminal Avi-Tag for site-specific biotin incorporation. The CD47-SIRPalpha interaction was measured by TR-FRET using affinity tag linked reagents (anti-6His-Eu donor and streptavidin-XL665 acceptor). SIRPalpha without biotin incorporation was used as a positive control inhibitor.
# SEQUENCE No. (e.g., 1, 2, 3, etc.); […] (e.g., Cells, Incubation, Reagent, etc.); VALUE and DESCRIPTION.
# 1a. Reagent. 3 uL CD47-His (12.5 nM) and Anti-His Eu Donor reagent (0.7 nM) added to respective wells in Assay buffer; white/solid bottom high base, med bind 1536-well plates (Greiner 789075)
# 1b. Reagent. 2 uL Assay buffer negative control for background fluorescence
# 2. Reagent. 23 nL library compounds (7-pt, 1:4 intraplate titration series) or DMSO control transferred by Pin Tool
# 3. Centrifuge. Centrifuge plate for 30 s at 1000 RPM
# 4. Incubation.#Incubate reagents at room temperature for 30 min, protected from light
# 5. Reagent. 2 uL SIRPalpha-biotin (100 nM) in Assay buffer
# 6. Incubation.#Incubate reagents at room temperature for 30 min, protected from light
# 7. Reagent. 1 uL SAV-XL665 (85 nM) acceptor reagent added to respective wells
# 8. Centrifuge. Centrifuge plate for 30 s at 1000 RPM
# 9. Incubation. Incubate reagents at room temperature for 30 min, protected from light
# 10. Detector. Measure Top TR-FRET on EnVision (Eu/APC filter set); calculate ratio Ch1/Ch2
# 1. Assay buffer composition.#Phosphate buffered saline (PBS; 10 mM Phosphate, 137 mM NaCl, and 2.7 mM KCl; pH 7.4), 0.05% IGEPAL CA-630
# 2. 23nL of […] library compounds (7 plates) or DMSO vehicle control transferred to 9 Greiner white/solid bottom high base, TC plates in 7 interplate 1:5 titrations (see Yasgar, A. et al. 2008) with Pintool. Two of the 9 plates are DMSO-only in compound field at beginning and end of compound library-treated plates.
# 10. Detector settings#Mirror = LANCE/DELFIA Dual Enh; Ex. Filter = UV2[TRF] 320; Em. Filter = APC 665; 2nd Em. Filter = Europium 615; Measurement h = 6.5; Ex. light (%) = 100; Delay = […]; Window t = 100 us; No. Seq. windows = 1; Time between flashes = 2000us; No. of flashes = 100; No. of flashes for 2nd detector = 100; Calculation: "Ratio Ch1/Ch2"
# Chain of Tyrosine-protein phosphatase non-receptor type substrate 1 (Homo sapiens) + Leukocyte surface antigen CD47 (Homo sapiens) (P78324 whole entry, looked up): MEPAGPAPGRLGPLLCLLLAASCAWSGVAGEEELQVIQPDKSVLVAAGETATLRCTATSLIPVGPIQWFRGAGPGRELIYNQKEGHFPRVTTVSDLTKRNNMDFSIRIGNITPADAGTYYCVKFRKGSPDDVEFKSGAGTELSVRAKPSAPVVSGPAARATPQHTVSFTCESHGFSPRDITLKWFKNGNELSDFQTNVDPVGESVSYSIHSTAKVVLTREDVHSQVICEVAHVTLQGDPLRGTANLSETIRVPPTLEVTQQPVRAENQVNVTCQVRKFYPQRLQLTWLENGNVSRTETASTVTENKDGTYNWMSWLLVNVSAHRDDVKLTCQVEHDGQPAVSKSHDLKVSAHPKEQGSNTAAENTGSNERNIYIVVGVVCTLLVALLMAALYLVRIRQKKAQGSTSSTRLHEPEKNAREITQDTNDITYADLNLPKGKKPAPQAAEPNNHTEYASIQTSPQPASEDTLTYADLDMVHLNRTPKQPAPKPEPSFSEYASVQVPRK
# Chain of Tyrosine-protein phosphatase non-receptor type substrate 1 (Homo sapiens) + Leukocyte surface antigen CD47 (Homo sapiens) (Q08722 whole entry, looked up): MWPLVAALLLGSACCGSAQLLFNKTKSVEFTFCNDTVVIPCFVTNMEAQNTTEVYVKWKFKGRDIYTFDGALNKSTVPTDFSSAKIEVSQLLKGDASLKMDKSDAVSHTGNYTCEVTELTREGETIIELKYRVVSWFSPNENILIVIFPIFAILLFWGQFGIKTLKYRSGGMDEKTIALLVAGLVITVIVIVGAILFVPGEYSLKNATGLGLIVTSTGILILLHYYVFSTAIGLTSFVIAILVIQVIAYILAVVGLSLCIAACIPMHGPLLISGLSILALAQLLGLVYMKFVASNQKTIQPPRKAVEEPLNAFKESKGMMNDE
row,SMILES,outcome
1,CCC1(O)CC2CN(CCc3c([nH]c4ccccc34)[C@@](C(=O)OC)(c3cc4c(cc3OC)N(C=O)C3[C@]45CCN4CC=C[C@@](CC)([C@@H](OC(C)=O)[C@]3(O)C(=O)OC)[C@H]45)C2)C1 (stereo not given in full),inactive
2,CCCCCCC(=O)OC1CC(C)(C)NC(C)(C)C1,inactive
3,C[N+](C)(C)CC=O,inactive
4,c1ccc(C2CN3CCSC3=N2)cc1 (stereo not given),inactive
5,C[C@](Cc1ccc(O)c(O)c1)(NN)C(=O)O,inactive
6,CN1CCC2(CCN3CCc4c(oc5ccccc45)C3C2)N(C)C1=O (stereo not given),inactive
7,CC(=O)N[C@@H](Cc1c[nH]c2ccccc12)C(=O)OCc1cc(C(F)(F)F)cc(C(F)(F)F)c1,inactive
8,CNCCNS(=O)(=O)c1cccc2cnccc12,inactive
9,CCN(CC)CCCCCCCCOC(=O)c1cc(OC)c(OC)c(OC)c1,inactive
10,CCn1c(=O)[nH]c2cc(Cl)c(Cl)cc21,inactive
11,Cc1cccc(C2CN(C)CCc3c2cc(O)c(O)c3Cl)c1 (stereo not given),inactive
12,Cn1cc(C(F)(F)F)nc1-c1ccc(OCC(O)CNCCOc2ccc(O)c(C(N)=O)c2)cc1 (stereo not given),inactive
13,OC[C@H]1O[C@H](n2cnc3c(N[C@H]4CCC[C@@H]4O)ncnc32)[C@H](O)[C@@H]1O,inactive
14,O=C(OCCN1CCOCC1)C1(c2ccccc2)CCCCC1,inactive
15,c1ccc2c(c1)CC(N1CCN(c3cccc4c3OCCO4)CC1)C2,inactive
16,CC1CNCCN1S(=O)(=O)c1cccc2cnccc12 (stereo not given),inactive
17,Nc1nc2ccc(Cl)cc2c2nc(-c3ccco3)nn12,inactive
18,CCCCCC[C@@H]([C@@H](C)O)n1cnc2c(N)ncnc21,inactive
19,OC[C@H]1NC[C@@H](O)[C@@H]1O,inactive
20,COc1cc2c(CCNC(C)=O)c[nH]c2cc1O,inactive

row,SMILES,outcome
1,O=C(O)C1=CCCNC1,inactive
2,C[C@]12C=CC(=O)C=C1CC[C@@H]1C2=CC[C@]2(C)[C@@H](C(=O)CN3CCN(c4cc(N5CCCC5)nc(N5CCCC5)n4)CC3)CC[C@@H]12,inactive
3,N[C@@H](Cc1c[nH]c2ccccc12)C(=O)O,inactive
4,Cn1c(=O)c2c(nc(/C=C/c3cccc(Cl)c3)n2C)n(C)c1=O,inactive
5,CCCn1c(=O)c2[nH]c(C3CCCC3)nc2n(CCC)c1=O,inactive
6,S=C(S)N1CCCC1,inactive
7,C#CC(N)CCC(=O)O (stereo not given),inactive
8,OCC1NCC(O)C(O)C1O (stereo not given),inactive
9,[Li+],inactive
10,COc1ccc2c(c1)CCC1C2CC[C@@]2(C)C1CC[C@@H]2NCCCCCCN1C(=O)C=CC1=O (stereo not given in full),inactive
11,CC(N)(Cc1ccc(O)c(O)c1)C(=O)O (stereo not given),inactive
12,Fc1ccc(CN(C2=NCCN2)c2c(Cl)cccc2Cl)cc1,inactive
13,NOCC(=O)O,inactive
14,Cc1cccc(C(=O)NCN2CCN(c3ccccc3C#N)CC2)c1,inactive
15,N[C@@H](CCC(=O)N[C@H](CSN=O)C(=O)NCC(=O)O)C(=O)O,inactive
16,C=CCN1CCc2c(cc(O)c(O)c2Cl)C(c2ccccc2)C1 (stereo not given),inactive
17,c1ccc2c(c1)CCC[C@H]2Nc1nc2ccccc2[nH]1,inactive
18,CNc1ncnc2c1ncn2[C@H]1C[C@H](OP(=O)(O)O)[C@@H](COP(=O)(O)O)O1,inactive
19,CC(=O)[C@H]1CCC2C3CC=C4C[C@@H](OS(=O)(=O)O)CC[C@]4(C)C3CC[C@@]21C (stereo not given in full),inactive
20,CCN1C(=O)C=CC1=O,inactive
